Out of some 5,500 compounds screened, about 2,000 (36%) were called active. Roughly 18% stayed inconclusive and do not appear here. Rule as the data show it: active = normalized growth mostly below about 0.91 (no sharp cut-off); inconclusive = no clear call, values can overlap the other calls; inactive = mostly above about 0.92. Some of the results follow.
Test: chemical genetic growth profiling, strain panel (AID 1159580);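 also: tested at 20 µM; growth read once vehicle control cultures reached saturation at 30 °C; 1 = growth at the plate median or of vehicle wells; lower values mean less growth of the strain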
Conditions: S. cerevisiae deletion strains, growth OD
[1] = locus YDR150W, strain NUM1, hits give low values
[2] = locus YGR078C, strain PAC10, hits give low values
[3] = locus YJR075W, strain HOC1, hits give low values
[4] = locus YPL241C, strain CIN2, hits give low values

Measured: normalized growth

C[C@]12CCC(=O)C=C1CC[C@@H]1[C@@H]2CC[C@]2(C)C(=O)CC[C@@H]12
inactive: locus YAL040C, strain CLN3, hits give low values 1.01 | locus YCL061C, strain MRC1 (second series), hits give low values 0.994 | [1] 0.988 | locus YDR363W, strain ESC2, hits give low values 0.999 | locus YER002W, strain NOP16, hits give low values 0.99 | [2] 0.987 | [3] 0.991 | locus YNL128W, strain TEP1, hits give low values 0.996 | locus YNL175C, strain NOP13, hits give low values 0.997 | locus YNL197C, strain WHI3, hits give low values 0.997 | locus YNL224C, strain SQS1, hits give low values 1.01 | locus YOR083W, strain WHI5 (second series), hits give low values 0.924 | [4] 0.997

CC12CCC3C(CCC4=CC(=O)CCC43CO)C1CCC2OC(=O)c1ccccc1 (centres undefined)
inactive: locus YAL013W, strain DEP1, hits give low values 0.994 | locus YBR229C, strain ROT2, hits give low values 1.01 | locus YCL061C, strain MRC1, hits give low values 0.999 | locus YDL101C, strain DUN1, hits give low values 1.01 | [1] 0.993 | locus YEL061C, strain CIN8, hits give low values 1 | [2] 1.01 | locus YHR030C, strain SLT2, hits give low values 0.946 | locus YHR087W, strain rtc3, hits give low values 1.01 | locus YJL187C, strain SWE1, hits give low values 1.02 | locus YJR043C, strain POL32, hits give low values 0.996 | [3] 1.02 | locus YLR039C, strain RIC1, hits give low values 0.978 | locus YLR058C, strain SHM2 (second series), hits give low values 1 | locus YLR085C, strain ARP6, hits give low values 1 | locus YLR262C, strain YPT6, hits give low values 0.956 | locus YML094W, strain GIM5, hits give low values 1 | locus YMR219W, strain ESC1, hits give low values 1.01 | locus YMR263W, strain SAP30, hits give low values 0.991 | locus YNL153C, strain GIM3, hits give low values 1.01 | locus YNL298W, strain CLA4 (second series), hits give low values 1.05 | locus YNL322C, strain KRE1, hits give low values 1.02 | locus YNR030W, strain Alg12, hits give low values 0.986 | locus YPL055C, strain LGE1, hits give low values 1.02 | [4] 1.02 | locus YPR135W, strain CTF4, hits give low values 0.923

Reference: PubChem BioAssay AID1159580 (chemical genetic matrix, 2015)
